The text below walks through data of PubChem BioAssay.

This experiment is described as follows: probe aEGFR binding to arrayed compounds – biochemical, biotinylated probe, 635/667 nm fluorescence, primary screen (AID 1097).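 Also: probe is a biotinylated anti-EGFR antibody binding compounds printed on slides; score combines fluorescence near 667 nm and signal to noise of each spot.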 The following applies: small-molecule microarray, higher = more signal.
Consider `CCC(CC)C(O)C1C=CC2C(=O)N(c3ccccc3)C(=O)C2N1Nc1ccc(C(C)C)cc1` (stereo unspecified), for which the composite z-score came out at 0.118.

In turn, `C=C(C)C1CCC(C(O)C2C=CC3C(=O)N(C)C(=O)C3N2N2CCCCC2)CC1` (stereo unspecified) came in with a composite z-score of 0.368.

For `O=C1NC(=O)C2C1C=CC(C(O)c1cccc3ccccc13)N2Nc1ccc(Cl)cc1Cl` (stereo unspecified), the composite z-score was determined as 0.131.

For `C=CCOC(=O)[C@H]1[C@@H]2C(=O)O[C@@H](c3ccccc3)[C@@H](c3ccccc3)N2[C@@H](c2ccc(OCCOC(=O)[C@@H]3C[C@@H]4C(=O)N[C@@H](CCCCN(C)C)C(=O)N4[C@@H]3c3ccc(O)cc3)cc2)[C@]12C(=O)Nc1ccccc12`, the composite z-score is -0.0177.

Take `CCOC(=O)C1=CC[C@@H](c2ccccc2C(F)(F)F)N(S(=O)(=O)c2ccc(C)cc2)[C@H]1c1ccc(C#N)cc1`: the composite z-score is -0.0061.

Regarding `CCCNC(=O)[C@@H]1c2ccccc2C(=O)N(C(C)C)[C@H]1c1ccc(CO)cc1`, the composite z-score was -0.196.
